According to PubChem BioAssay (NCI):
About 83,000 compounds went through this panel and 20% of them were active in at least one assay; those are over-represented in the sample as a whole.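 In brief: 96-well plates, 48 h treatment, single concentration, percent growth endpoint.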 The source made the active and inactive calls. Rule for the calls: active = growth percent below 10; inactive = the rest.

These compounds were tested on M14 melanoma (assay: NCI-60 one-dose screen, 48 h (100 = growth as untreated, 0 = no growth, -100 = all killed)). Settings: 10 µM unless noted.
In the case of `Fc1ccc(-c2nnc(-c3c(-c4ccc(F)cc4)nc4ncccn34)o2)cc1`, the growth is reported as 112% (inactive).
`S=c1[nH]nc2sc3ccccc3n12` was tested, and the growth was 104% (inactive).
In the case of `Clc1ccc2nc(Cl)c3ccccc3c2c1`, the growth is reported as 99.9% (inactive).
`CCOC(Cc1c(N)[nH]c(=S)[nH]c1=O)OCC` was tested, and the growth was 105% (inactive).
For `COc1ccc(-c2nnc(COc3ccc(NC(=O)Nc4cc(C(F)(F)F)cc(C(F)(F)F)c4)cc3F)o2)cc1`, the growth was 18% (inactive).
`Clc1cccc(Cc2cn3cc(-c4ccccc4)nc3s2)c1` was tested, and the growth was 6.04% (active).
With `ClC1=C(Cl)C(Cl)=C(Cl)C1=C/C=C/c1ccccc1` the growth was -55.6% (active).
With `O=C(N1CCC(CN=c2cc3n(-c4ccc(Cl)cc4)c4ccccc4nc-3cc2Nc2ccc(Cl)cc2)CC1)N1CC1` the growth was -73.8% (active).
With `COc1cc(/C=C2\CCC/C(=C\c3ccc(OCC4CO4)c(OC)c3)C2=O)ccc1OCC1CO1` (stereo not given) the growth was 2.79% (active).
For `Nc1nc(N)c([N+](=O)[O-])c(=O)[nH]1`, the growth was 106% (inactive).
With `Oc1[nH]c2ccccc2c1/C=c1/ccc2c(c1)N=C(c1cc(F)cc(F)c1)N=2` the growth was 58.2% (inactive).
For `O=c1ccn(C2CCCO2)c(=O)[nH]1` (stereo not given), the growth was 107% (inactive).
For `COc1ccc2nc3cc(Cl)ccc3c(Nc3cc(C(C)C)c(O)cc3C)c2c1`, the growth was 56.2% (inactive).
`COc1ccc(-c2cnnn2-c2cc(OC)c3c(c2)OCO3)cc1` was tested, and the growth was 10.6% (inactive).
In the case of `CC1=CC(=O)C(C(C)=Nc2ccccc2Cl)C(=O)O1` (stereo not given), the growth is reported as 107% (inactive).
For `O=[P@@]1(c2ccccc2)O[C@H](COCc2ccccc2)[C@@H](OCc2ccccc2)[C@H](OCc2ccccc2)[C@H]1NCc1ccccc1`, the growth was 15.2% (inactive).
`COc1ccc(-c2noc(N)c2-c2cc(OC)c3c(c2)OCO3)cc1` was tested, and the growth was 11.7% (inactive).
For `CN(C)c1nc(-c2ccco2)n2nc(-c3ccco3)cc2n1`, the growth was 99.7% (inactive).
`COc1cccc(C2C(C#N)=C(N)Oc3cc(OC)ccc32)c1` (stereo not given) was tested, and the growth was 12.6% (inactive).
With `c1cnc2ccc3ncccc3c2c1` the growth was 99.8% (inactive).
For `O=C(c1ccccc1)c1ccco1`, the growth was 98.7% (inactive).
`CCOC(=O)C1=NN(c2ccc(Cl)cc2)C2C3N(c4ccc(Cl)cc4)N=C(C(=O)OCC)N3c3ccccc3N12` (stereo not given) was tested, and the growth was 102% (inactive).
For `Cc1cc(NC(=O)c2ccc(N)cc2)ccc1N=Nc1ccc2c(O)c(N=Nc3ccc(Cl)c(S(=O)(=O)O)c3)c(S(=O)(=O)O)cc2c1`, the growth was 92.5% (inactive).
With `O=C(Nc1cccc(C(F)(F)F)c1)Nc1ccc(OCc2nnc(-c3ccc(Cl)cc3)o2)c(F)c1` the growth was 73.5% (inactive).
In the case of `CCN1C(=O)c2ccc3c4c(ccc(c24)C1=O)C(=O)N(CCCNCc1ccccc1OC)C3=O`, the growth is reported as -92.8% (active).
In the case of `C=C1c2c(C)nn(-c3ccc(C#CCOC4OC(CO)C(O)C(O)C4O)cc3)c2N(C)C23C[C@H]1C1(C)c4c(C)nn(-c5ccc(C#CCOC6OC(CO)C(O)C(O)C6O)cc5)c4N(C)C(C)(C[C@H]12)C3` (stereo not given in full), the growth is reported as 0.248% (active).
With `O=C(Nc1ccc(OCc2nnc(-c3ccccc3)o2)c(F)c1)Nc1ccc(Cl)c(C(F)(F)F)c1` the growth was 23.8% (inactive).
For `O=C(/C=C/c1ccccc1Cl)c1ccc(O)cc1`, the growth was 76.8% (inactive).
In the case of `COc1cc(/C=C/C(=O)c2ccc(F)cc2)ccc1OCCCCCOc1cc2c(cc1OC)C(=O)N1CCCC1C=N2` (stereo not given), the growth is reported as -70% (active).
`O=C(/C=C/c1ccc(O)c(O)c1)N1CCN(c2ccc(Cl)cc2)CC1` was tested, and the growth was 67.8% (inactive).
`O=C(OCCBr)c1ccc(Cl)c([N+](=O)[O-])c1` was tested, and the growth was 91.8% (inactive).
For `COc1ccc2c(c1)/C(=C\c1c[nH]c3ccc(F)cc13)C(=O)N2`, the growth was 105% (inactive).
`Cc1cc(C(=O)O)c(C)cc1C(=O)O` was tested, and the growth was 101% (inactive).
For `O=C1/C(=N/O)CCc2ccccc21`, the growth was 104% (inactive).

What follows are compounds tested on HCT-15 colon in the same assay as above. Settings: 10 µM unless noted.
`Fc1ccc(-c2nnc(-c3c(-c4ccc(F)cc4)nc4ncccn34)o2)cc1` was tested, and the growth was 87.9% (inactive).
For `S=c1[nH]nc2sc3ccccc3n12`, the growth was 100% (inactive).
With `Clc1ccc2nc(Cl)c3ccccc3c2c1` the growth was 91.4% (inactive).
For `CCOC(Cc1c(N)[nH]c(=S)[nH]c1=O)OCC`, the growth was 106% (inactive).
In the case of `COc1ccc(-c2nnc(COc3ccc(NC(=O)Nc4cc(C(F)(F)F)cc(C(F)(F)F)c4)cc3F)o2)cc1`, the growth is reported as 10% (inactive).
With `Clc1cccc(Cc2cn3cc(-c4ccccc4)nc3s2)c1` the growth was 40.4% (inactive).
`ClC1=C(Cl)C(Cl)=C(Cl)C1=C/C=C/c1ccccc1` was tested, and the growth was -77% (active).
With `O=[N+]([O-])c1cnc(Sc2ccncn2)c([N+](=O)[O-])c1` the growth was 0.0905% (active).
`O=C(N1CCC(CN=c2cc3n(-c4ccc(Cl)cc4)c4ccccc4nc-3cc2Nc2ccc(Cl)cc2)CC1)N1CC1` was tested, and the growth was -36.8% (active).
For `COc1cc(/C=C2\CCC/C(=C\c3ccc(OCC4CO4)c(OC)c3)C2=O)ccc1OCC1CO1` (stereo not given), the growth was 14.4% (inactive).
In the case of `COc1ccc(-n2nnc(C(=O)O)c2-c2cc(OC)c(OC)c(OC)c2)cc1`, the growth is reported as 101% (inactive).
In the case of `Nc1nc(N)c([N+](=O)[O-])c(=O)[nH]1`, the growth is reported as 104% (inactive).
For `Oc1[nH]c2ccccc2c1/C=c1/ccc2c(c1)N=C(c1cc(F)cc(F)c1)N=2`, the growth was 31.5% (inactive).
For `O=c1ccn(C2CCCO2)c(=O)[nH]1` (stereo not given), the growth was 105% (inactive).
For `COc1ccc2nc3cc(Cl)ccc3c(Nc3cc(C(C)C)c(O)cc3C)c2c1`, the growth was 10.6% (inactive).
With `COc1ccc(-c2cnnn2-c2cc(OC)c3c(c2)OCO3)cc1` the growth was 14.8% (inactive).
With `CC1=CC(=O)C(C(C)=Nc2ccccc2Cl)C(=O)O1` (stereo not given) the growth was 105% (inactive).
In the case of `O=[P@@]1(c2ccccc2)O[C@H](COCc2ccccc2)[C@@H](OCc2ccccc2)[C@H](OCc2ccccc2)[C@H]1NCc1ccccc1`, the growth is reported as 15.9% (inactive).
For `COc1ccc(-c2noc(N)c2-c2cc(OC)c3c(c2)OCO3)cc1`, the growth was 20.6% (inactive).
`CN(C)c1nc(-c2ccco2)n2nc(-c3ccco3)cc2n1` was tested, and the growth was 78.1% (inactive).
For `COc1cccc(C2C(C#N)=C(N)Oc3cc(OC)ccc32)c1` (stereo not given), the growth was 10.4% (inactive).
For `O=C(c1ccccc1)c1ccco1`, the growth was 104% (inactive).
With `CCOC(=O)C1=NN(c2ccc(Cl)cc2)C2C3N(c4ccc(Cl)cc4)N=C(C(=O)OCC)N3c3ccccc3N12` (stereo not given) the growth was 121% (inactive).
For `Cc1cc(NC(=O)c2ccc(N)cc2)ccc1N=Nc1ccc2c(O)c(N=Nc3ccc(Cl)c(S(=O)(=O)O)c3)c(S(=O)(=O)O)cc2c1`, the growth was 83.6% (inactive).
With `O=C(Nc1cccc(C(F)(F)F)c1)Nc1ccc(OCc2nnc(-c3ccc(Cl)cc3)o2)c(F)c1` the growth was 42.9% (inactive).
For `CCN1C(=O)c2ccc3c4c(ccc(c24)C1=O)C(=O)N(CCCNCc1ccccc1OC)C3=O`, the growth was -78.3% (active).
`C=C1c2c(C)nn(-c3ccc(C#CCOC4OC(CO)C(O)C(O)C4O)cc3)c2N(C)C23C[C@H]1C1(C)c4c(C)nn(-c5ccc(C#CCOC6OC(CO)C(O)C(O)C6O)cc5)c4N(C)C(C)(C[C@H]12)C3` (stereo not given in full) was tested, and the growth was 21.7% (inactive).
`O=C(Nc1ccc(OCc2nnc(-c3ccccc3)o2)c(F)c1)Nc1ccc(Cl)c(C(F)(F)F)c1` was tested, and the growth was 11.8% (inactive).
For `O=C(/C=C/c1ccccc1Cl)c1ccc(O)cc1`, the growth was 37.5% (inactive).
`O=C(Nc1ccncc1)C(=O)c1cn(S(=O)(=O)c2cccc(F)c2)c2ccccc12` was tested, and the growth was 25.3% (inactive).
In the case of `COc1cc(/C=C/C(=O)c2ccc(F)cc2)ccc1OCCCCCOc1cc2c(cc1OC)C(=O)N1CCCC1C=N2` (stereo not given), the growth is reported as -3.47% (active).
`O=C(/C=C/c1ccc(O)c(O)c1)N1CCN(c2ccc(Cl)cc2)CC1` was tested, and the growth was 48.5% (inactive).
`O=C(OCCBr)c1ccc(Cl)c([N+](=O)[O-])c1` was tested, and the growth was 90.9% (inactive).
In the case of `COc1ccc2c(c1)/C(=C\c1c[nH]c3ccc(F)cc13)C(=O)N2`, the growth is reported as 66% (inactive).
`Cc1cc(C(=O)O)c(C)cc1C(=O)O` was tested, and the growth was 104% (inactive).
For `O=C1/C(=N/O)CCc2ccccc21`, the growth was 102% (inactive).
